Here are results for 38 compounds from PubChem BioAssay (NCATS).

Records with an inconclusive call do not appear. Active and inactive are the calls of the source. The call rests on the fitted dose curve.
On the % scale 0 is the no-effect control and ±100 the full control effect; potency means the concentration at half of the fitted maximal effect.

Sequence of Atrial natriuretic peptide receptor 1 (Homo sapiens) (P16066 whole entry, looked up): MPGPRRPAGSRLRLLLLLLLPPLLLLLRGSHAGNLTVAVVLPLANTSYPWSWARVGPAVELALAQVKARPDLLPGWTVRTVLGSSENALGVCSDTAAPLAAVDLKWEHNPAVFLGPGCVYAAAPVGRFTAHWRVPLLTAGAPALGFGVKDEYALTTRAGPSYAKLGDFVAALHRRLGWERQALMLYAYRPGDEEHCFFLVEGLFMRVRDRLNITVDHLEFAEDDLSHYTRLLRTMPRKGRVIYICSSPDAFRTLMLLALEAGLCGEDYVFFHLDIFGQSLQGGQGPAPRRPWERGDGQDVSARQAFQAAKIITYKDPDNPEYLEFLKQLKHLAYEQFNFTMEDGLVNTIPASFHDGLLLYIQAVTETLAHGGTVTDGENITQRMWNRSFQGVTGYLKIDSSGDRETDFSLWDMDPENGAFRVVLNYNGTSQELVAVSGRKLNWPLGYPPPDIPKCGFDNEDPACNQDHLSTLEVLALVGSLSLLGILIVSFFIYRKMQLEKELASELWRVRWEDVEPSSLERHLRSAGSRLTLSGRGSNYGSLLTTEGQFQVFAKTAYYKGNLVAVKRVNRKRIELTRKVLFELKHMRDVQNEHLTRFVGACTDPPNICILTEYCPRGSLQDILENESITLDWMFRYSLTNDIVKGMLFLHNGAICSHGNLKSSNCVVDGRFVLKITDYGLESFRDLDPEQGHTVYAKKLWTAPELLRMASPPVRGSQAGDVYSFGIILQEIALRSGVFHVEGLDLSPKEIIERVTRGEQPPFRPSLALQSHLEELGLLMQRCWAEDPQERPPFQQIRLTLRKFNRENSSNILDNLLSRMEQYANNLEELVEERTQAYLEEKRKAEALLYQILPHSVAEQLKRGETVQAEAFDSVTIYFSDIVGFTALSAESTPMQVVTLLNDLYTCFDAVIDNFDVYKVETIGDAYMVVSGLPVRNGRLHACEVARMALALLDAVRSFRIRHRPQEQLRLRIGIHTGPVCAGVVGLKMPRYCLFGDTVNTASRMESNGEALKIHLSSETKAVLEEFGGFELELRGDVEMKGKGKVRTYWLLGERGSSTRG

The target of the experiment is Atrial natriuretic peptide receptor 1 (Homo sapiens) (UniProt P16066). Briefly: Natriuretic polypeptide receptor (hNpr1) antagonism - Pilot screen (AID 1347049).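 Further: HEK293 cells with hNpr1 and GloSensor cGMP luciferase stimulated by 0.1 nM hNppA; agonist-evoked cGMP luminescence read 20 min after hNppA addition.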 Particulars: hNpr1 cells, antagonist mode cGMP read-out; series mostly up to 57.5 µM; activity change, negative = inhibition: at the top concentration. A digest of the protocol:
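Receptor antagonism read as cGMP-dependent luminescence in hNpr1/pGS-40F HEK293 cells: pre-read after 30 min compound exposure, post-read 20 min after hNppA agonist at 0.1 nM final, all at room temperature, protected from light; A-71915 titration as control.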
As for `COc1cccc(OC)c1OCCNCC1COc2ccccc2O1` (stereo not drawn), the “activity change, negative = inhibition” value was 8.6% (inactive).
Same read-out and setting: the result for `C=C[C@@H]1CN2CC[C@@H]1C[C@H]2[C@H](O)c1ccnc2ccc(OC)cc12` reads -7.46% (inactive).
Take `O=C(/C=C/c1ccc(O)cc1)c1ccc(O)cc1O`: the Potency was 30.1 µM (active).
As to `CC[C@@H](C)[C@H]1O[C@]2(CC[C@H]1C)C[C@@H]1C[C@@H](CC=C(C)[C@@H](O[C@H]3C[C@H](OC)[C@@H](O[C@H]4C[C@H](OC)[C@@H](O)[C@H](C)O4)[C@H](C)O3)[C@@H](C)C=CC=C3CO[C@@H]4[C@H](O)C(C)=C[C@@H](C(=O)O1)[C@]34O)O2`, the “activity change, negative = inhibition” value is -20.2% (inactive).
Same read-out and setting: the result for `O=C(/C=C/c1ccc(O)c(O)c1)OCCc1ccccc1` reads -2.48% (inactive); that for `Oc1ccccc1O`, 11.3% (inactive).
The same measure, in the same setting: the result for `CC(C)NCC(O)COc1cccc2ccccc12` (stereo not drawn) reads 10.6% (inactive); that for `NC[C@@H]1O[C@H](C23CC4CC(CC(C4)C2)C3)Cc2c1ccc(O)c2O`, 2.79% (inactive); that for `Cn1cc(C2=C(c3ccc(Cl)cc3Cl)C(=O)NC2=O)c2ccccc21`, -15.2% (inactive).
`COc1cc2c(CCNC(C)=O)c[nH]c2cc1Cl`: the “activity change, negative = inhibition” value was -1.66% (inactive).
For `O=C(Nc1ccccc1)c1cc([N+](=O)[O-])ccc1Cl`, the “activity change, negative = inhibition” value was 16.2% (inactive).
`Oc1cc2c(cc1O)CN(C(=S)NCCc1ccc(Cl)cc1)CCC2`: the “activity change, negative = inhibition” value was -1.43% (inactive).
Consider `OC[C@H]1O[C@@H](n2cnc3c(NC4CCCCC4)ncnc32)[C@H](O)[C@@H]1O`, for which the “activity change, negative = inhibition” value is -1.68% (inactive).
Regarding `CN1C2CC(OC(=O)[C@H](CO)c3ccccc3)CC1C1OC12` (stereo partly drawn), the “activity change, negative = inhibition” value is 1.03% (inactive).
Still for that read-out and setting: the result for `N#C/C(=C\c1ccc(-c2cc(Cl)ccc2Cl)o1)C(=O)Nc1cccc2ncccc12` reads -19.2% (inactive); that for `O=C(O)CCCC[C@@H]1CCSS1`, 4.25% (inactive); that for `CC(C)NC[C@@H](O)c1ccc(O)c(O)c1`, 10.4% (inactive).
In the case of `Cc1cc(NC2CCCCC2)nc(-n2nc(C)cc2C)n1`, the “activity change, negative = inhibition” value is 7.76% (inactive).
On to `Fc1cccc(/C=N/N=C/c2cccc(F)c2)c1`, for which the “activity change, negative = inhibition” value is -27.2% (inactive).
`CCCCCCCCCCCCCCCC(=O)OC(CC(=O)O)C[N+](C)(C)C` (stereo not drawn): the “activity change, negative = inhibition” value is 9.51% (inactive).
Still for that read-out and setting: the result for `OCC1O[C@H](O)C(Cl)C(O)C1O` (stereo partly drawn) reads 5.97% (inactive); that for `COC1=C(OC)C(=O)c2ccccc2C1=O`, -7.27% (inactive); that for `OC[C@H]1O[C@@H](n2cnc3c(Nc4ccccc4)ncnc32)[C@H](O)[C@@H]1O`, 13.8% (inactive).
On to `Nc1nc(Nc2ccccc2)nc2c1ncn2[C@@H]1O[C@H](CO)[C@@H](O)[C@H]1O`, for which the “activity change, negative = inhibition” value is -2.34% (inactive).
With `COc1ccc2c(c1)CCC1C2CC[C@@]2(C)C1CC[C@@H]2NCCCCCCN1C(=O)CCC1=O` (stereo partly drawn), the “activity change, negative = inhibition” value is 2.91% (inactive).
On the same count and under the same terms, the result for `Nc1nc(SCc2ccc([N+](=O)[O-])cc2)c2ncn([C@@H]3O[C@H](CO)[C@@H](O)[C@H]3O)c2n1` reads 4.57% (inactive); that for `O=C(O)CNC(=O)C(CS)Cc1ccccc1` (stereo not drawn), 5.34% (inactive).
As to `Cc1cc(NC(=O)Nc2ccc3c(ccn3C)c2)sn1`, the “activity change, negative = inhibition” value is -4.82% (inactive).
Same read-out and setting: the result for `CN(C)c1nc(N)c(C(=O)N=C(N)N)nc1Cl` reads -29.7% (inactive); that for `c1ccc(-c2ccccn2)nc1`, -2.87% (inactive).
The same measure, in the same setting: the result for `Clc1ccc(N2CCN(Cc3c[nH]c4ncccc34)CC2)cc1` reads -28.6% (inactive).
Consider `CO/S(=N\S(=O)(=O)c1ccc(Cl)cc1)c1ccc([N+](=O)[O-])cc1` (stereo not drawn), for which the “activity change, negative = inhibition” value was 14% (inactive).
The same measure, in the same setting: the result for `CC1(C)CCC=[N+]1[O-]` reads 14% (inactive); that for `N[C@@H](CC(=O)O)C(=O)O`, 1.98% (inactive).
On the same count and under the same terms, the result for `O=C1NC(=O)/C(=C/c2ccc(-c3ccc(F)cc3O)o2)S1` reads -2.54% (inactive); that for `C[C@@H](CN1CCC(Cc2ccccc2)CC1)[C@@H](O)c1ccc(O)cc1`, 0.583% (inactive).
Same read-out and setting: the result for `CC1CN(S(=O)(=O)c2cccc3cnccc23)CCN1` (stereo not drawn) reads 4.83% (inactive).
Consider `COc1cc(SC)ccc1C(=O)N1CCC(Cc2ccccc2)CC1`, for which the “activity change, negative = inhibition” value was -0.147% (inactive).
